Screening data deposited in PubChem BioAssay by National Center for Advancing Translational Sciences (NCATS).
Tau fluor cs = Counterscreen qHTS for Inhibitors of Tau Fibril Formation, Fluorescence Polarization | tau K18 P301L Alexa594 fluorescence, heparin fibrillization | Potency, µM (top dose mostly 57.7 µM) | actives 0.93% (n = 280,000) | AID 1463, 2008; note: nearly all actives have a fitted effect of over 55% in size
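Human K18 P301L tau (15 uM unlabeled plus 0.24 uM Alexa 594-labeled, final) in 100 mM sodium acetate pH 7 was mixed with compound and 20 uM heparin and incubated 6 hr at 37 C.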
PNC assembly inh = High Content Assay for Compounds that inhibit the Assembly of the Perinucleolar Compartment. AID 2417, 2010. actives 3.1% (n = 140,000). activity change (PNC), negative = inhibition, % at 10 µM. PC3M PTB-GFP, PNC prevalence imaging, 16 h; stronger effect = lower value;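 active = readout at or below -70, meaning at least 70% loss of cells showing the perinucleolar compartment, a nuclear body marking cancer cells; inconclusive = readout between -30 and a set limit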
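Compounds are pinned in duplicate onto adhered PC3M cells stably expressing GFP-tagged PTB and incubated 16 h at 37 C. Cells are then fixed, nuclei stained with Hoechst, and PNC-positive cells counted.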
Tau fibril ThT = qHTS for Inhibitors of Tau Fibril Formation, Thioflavin T Binding; Microtubule-associated protein tau (Homo sapiens), P10636; actives 2.1% (n = 270,000); Potency, µM (top dose mostly 57.4 µM), usual class: inhibitors; recombinant tau K18 P301L, heparin-induced fibrillization, ThT fluorescence; note: nearly all actives have a fitted effect of over 55% in size
Target sequence (P10636 561-689 P618L limits assumed): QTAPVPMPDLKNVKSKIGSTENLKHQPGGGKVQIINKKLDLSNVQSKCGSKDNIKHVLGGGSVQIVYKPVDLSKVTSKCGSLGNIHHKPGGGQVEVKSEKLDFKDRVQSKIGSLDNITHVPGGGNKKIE
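ThT emission at 510 nm, taken 1 hr after adding 30 uM dye, quantifies aggregates formed when 20 uM heparin acts on human tau K18 P301L for 6 hr at 37 C.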
TRb-SRC2 inh = qHTS for Inhibitors of the Interaction of Thyroid Hormone Receptor and Steroid Receptor Coregulator 2; TRbeta-SRC2 peptide binding, fluorescence polarization; receptor liganded with 1 µM T3; Thyroid hormone receptor beta (Homo sapiens), P10828; actives 0.065% (n = 280,000); Potency, µM (doses to about 106 µM), most hits filed as inhibitors; note: nearly all actives have a fitted effect of over 50% in size
Target sequence (P10828 whole entry, looked up): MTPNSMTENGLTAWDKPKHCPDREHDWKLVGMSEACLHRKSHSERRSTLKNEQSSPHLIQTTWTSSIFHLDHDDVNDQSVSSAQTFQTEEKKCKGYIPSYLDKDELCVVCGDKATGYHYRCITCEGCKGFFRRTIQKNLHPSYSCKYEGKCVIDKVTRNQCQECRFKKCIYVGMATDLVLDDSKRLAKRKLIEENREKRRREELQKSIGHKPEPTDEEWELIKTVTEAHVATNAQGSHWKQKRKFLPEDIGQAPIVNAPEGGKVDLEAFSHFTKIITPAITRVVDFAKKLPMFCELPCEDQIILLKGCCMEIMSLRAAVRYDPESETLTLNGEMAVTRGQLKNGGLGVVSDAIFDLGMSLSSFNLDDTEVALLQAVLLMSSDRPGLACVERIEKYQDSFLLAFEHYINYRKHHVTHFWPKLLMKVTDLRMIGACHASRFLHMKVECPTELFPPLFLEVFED
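Each compound concentration gave % activity, normalized to unbound and bound Texas Red SRC2 controls, from polarization read after 5 hr ambient incubation with T3-loaded human TRb LBD.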
Tau fibril FP = qHTS for Inhibitors of Tau Fibril Formation, Fluorescence Polarization | K18 P301L tau heparin fibrillization, Alexa594 FP, 6 h | AID 1468, 2008 | actives 0.39% (n = 280,000) | Potency, µM (highest dose often 57.7 µM), actives largely listed as inhibitors; note: nearly all actives have a fitted effect of over 55% in size
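K18 P301L tau (15 uM unlabeled/0.24 uM Alexa 594-labeled, final) + compound + heparin 20 uM final; 100 mM NaOAc pH 7; 6 hr 37 C; ThT 30 uM final added, 1 hr RT; FP ex 555/em 632 nm.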
TR SRC2 fluor cs = Total Fluorescence Counterscreen for Inhibitors of the Interaction of Thyroid Hormone Receptor and Steroid Receptor Coregulator 2 | actives 0.29% (n = 280,000) | Potency, µM (titrated, usually from 106 µM) | TRb/SRC2 Texas Red total fluorescence interference; active = well fitted curve in either direction with a large enough effect; inconclusive = small, poorly fitted or top-dose-only effect
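Flags fluorescent or light-absorbing compounds by total fluorescence, S + 2P, at 555 nm excitation and 632 nm emission. Mixture: 20 nM Texas Red SRC2 peptide, 0.6 uM human TRb LBD, 1 uM T3, 5% DMSO; compound exposure 5 h at ambient temperature.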
A number is an active result; – = inactive; ? = inconclusive; · = not tested or not shown; [ ] = remark or other dose. This is a sample that favours compounds with a hit; in the whole collection about 4.6% have one here. Unless noted, calls come from the whole dose curve; as a rule, active = well fitted curve in the direction sought with a large enough effect; inconclusive = small, poorly fitted or top-dose-only effect, or another doubt; inactive = no such curve, though single readings can be large; an effect the other way counts as inactive or inconclusive.

SMILES	Tau fluor cs	PNC assembly inh	Tau fibril ThT	TRb-SRC2 inh	Tau fibril FP	TR SRC2 fluor cs
O=C(O)c1c(Cl)c(Cl)c(Cl)c(Cl)c1-c1c2cc(I)c(=O)c(I)c-2oc2c(I)c(O)c(I)cc12	1.6µM[fluorescent]	·	3.2µM	5µM	–	2.8µM[fluorescent]
O=C1C(Nc2ccccc2)=C/C(=N/S(=O)(=O)c2cccs2)c2ccccc21	8.9µM[quencher]	-81	3.5µM	–	?	–
COc1ccc(NC(=O)c2cccs2)cc1NC(=O)c1ccco1	–	?	–	–	–	–
Cc1nn(CC(=O)NCc2cc3ccccc3[nH]2)c(C)c1[N+](=O)[O-]	–	?	–	–	–	–
CCN1C/C(=C/c2ccc(N3CCOCC3)cc2)C(=O)/C(=C/c2ccc(N3CCOCC3)cc2)C1	–	?	0.631µM	–	–	–
COc1cccc2c1C(=O)C=C(C)C2=O	7.1µM[quencher]	?	7.1µM	–	?	–
Cc1ccc(C(=O)n2nc(-c3cccnc3)nc2N)cc1	–	–	?	–	–	–
CC1=CC(C)(C)Nc2ccc(OS(=O)(=O)c3ccc(C)cc3)cc21	5.01µM[quencher]	–	8.91µM	–	?	–
COc1ccc(-c2csc(/C(C#N)=C(\O)CSc3nccn3C)n2)cc1OC	?	–	18µM	–	–	–
CC(=O)n1cc(C(C[N+](=O)[O-])SCCN)c2ccccc21 (stereo not given)	–	–	12.6µM	–	–	–
CC(=O)c1ccc(N2CCC(c3cc(-c4ccc(Cl)cc4)n[nH]3)CC2)c([N+](=O)[O-])c1	?	–	4.47µM	–	?	–
CSCCC(NC(=O)c1ccccc1)C(=O)NC1CC1 (stereo not given)	–	–	–	–	–	–
C/C(Cl)=C/Cn1c(N2CCCC2)nc2c1c(=O)n(C)c(=O)n2C	–	–	–	–	–	–
CCOC(=O)N1CCN(C(=O)c2cccc(NS(=O)(=O)c3ccc(F)c(F)c3)c2)CC1	–	-89	–	–	–	–
COc1cc(OC)cc(C(=O)Nc2cc(NC(=O)c3ccco3)ccc2OC)c1	–	–	–	–	–	–
COc1cccc([C@@H]2Oc3ccc(Br)cc3C(=O)[C@H]2OC(=O)N[C@H](C)C2CCCCC2)c1	–	·	–	–	–	–
Cc1cc2ccccc2n1CCNC(=O)c1ccc(S(=O)(=O)N2CCCCC2)cc1	–	–	–	–	–	45µM[fluorescent]
CC(/C=N/n1c(-c2cc(C)[nH]n2)n[nH]c1=S)=C\c1ccco1	–	·	?	–	–	–
COc1cc(-n2nc(C)c3c2OC(N)=C(C#N)C3c2ccccc2)c(Cl)c(Br)c1O (stereo not given)	?	–	3.55µM	–	–	–
CCN(C(=O)CCS(=O)(=O)c1ccc(Br)cc1)c1ccc2c(c1)OCO2	–	–	–	–	–	–
O=C(NN1C(=O)c2ccccc2NC1c1ccoc1)c1ccccc1 (stereo not given)	–	·	–	–	–	–
C/C(CCC1CC(C)OC1=O)=N/Nc1nc(-c2ccccc2)cs1 (stereo not given)	?	–	28µM	–	?	–
CC(C)CNC(=O)c1cccc(NC(=O)c2ccc(Cl)c([N+](=O)[O-])c2)c1	?	-89	–	–	–	–
C=C1c2cccc(O)c2C(O)=C2C(=O)[C@]3(O)C(O)=C(C(N)=O)C(=O)[C@@H](N(C)C)[C@@H]3[C@@H](O)[C@H]12	?	·	?	–	?	32µM[quencher]
CCSc1nc2ccccc2n1C(=O)/C=C/c1ccc(OC)c(OC)c1	–	–	7.9µM	–	7.9µM	–
SMILES	Tau fluor cs	PNC assembly inh	Tau fibril ThT	TRb-SRC2 inh	Tau fibril FP	TR SRC2 fluor cs
COC(=O)c1cc(NC(=S)NCc2ccc(Cl)cc2)cc(C(=O)OC)c1	14.1µM[quencher]	?	–	–	17.8µM	–
NC(CSS(=O)(=O)O)=NCCC12CC3CC(CC(O)(C3)C1)C2	–	–	3.5µM	–	?	–
Cc1ccc(C(=O)NCCn2c(C)cc3ccccc32)cc1C	–	·	?	–	–	–
CCCCc1ccc(-c2csc(/C(C#N)=C\c3ccco3)n2)cc1	?	-111	?	–	–	–
CO/N=C/c1cc([N+](=O)[O-])ccc1Sc1ccc(C)cc1	–	–	–	–	–	–
COc1ccccc1NS(=O)(=O)c1cc(NC(=O)Nc2ccccc2)ccc1N1CCCCC1	?	–	–	–	22µM	–
C=Cc1c(C)c2cc3[nH]c(cc4nc(cc5nc(cc1[nH]2)C(C)=C5CCC(=O)O)C(CCC(=O)O)=C4C)c(C)c3C=C	15.8µM[quencher]	·	15.8µM	17.8µM	25.1µM	15.8µM[fluorescent]
Cc1ccc2nc(/C(C#N)=C\c3ccc([N+](=O)[O-])o3)[nH]c2c1	12.6µM[quencher]	–	8.91µM	?	?	–
COc1ccc(CCNC(=O)Cn2c(-c3cccs3)cc3cc(F)ccc32)cc1OC	–	·	–	–	–	–
O=C(NNS(=O)(=O)c1ccccc1)C1CCN(S(=O)(=O)c2ccc(Cl)cc2)CC1	–	-100	–	–	–	–
N#C/C(=C/c1ccc(N2CCCCC2)cc1)c1cccc(F)c1	?	–	?	–	–	–
CC(=O)N1CCCc2cc(S(=O)(=O)N3CCCC(C(=O)NCc4ccc(C)cc4)C3)ccc21 (stereo not given)	–	·	–	–	–	–
Cc1ccc(C(C)C)c(OCc2n[nH]c(=S)o2)c1	–	·	–	–	–	–
C=CCSc1nc2ccccc2n1C(=O)/C=C/c1ccc(OC)c(OC)c1	–	–	14µM	–	?	–
CCOC(=O)C1(Cc2cccc(Cl)c2)CCCN(C2CCN(C(C)=O)CC2)C1 (stereo not given)	–	·	–	–	–	–
O=C(Cn1c(=O)c2cccn2c2ccccc21)NCCc1ccccc1	?	·	–	–	14µM	–
COc1cc(C2C(C(=O)OC(C)C)=C(C)N=C3SCCC(=O)N32)ccc1OCc1ccccc1 (stereo not given)	–	·	–	–	–	?
CCOC(=O)CN(C(=O)CSc1nnc(C)n1-c1ccccc1)c1cccc([N+](=O)[O-])c1	–	–	–	–	–	–
COc1ccc(OC)c(NC(=O)c2c(NCc3ccc(N(C)C)cc3)sc3c2CCCC3)c1	?	·	?	–	–	–
O=C(Nc1ccc(Cl)c(-c2nc3ccccc3o2)c1)c1ccc(-c2cccc([N+](=O)[O-])c2)o1	?	·	?	–	–	–
CCCCCCn1c(=O)[nH]c2nc3cc(N)ccc3nc2c1=O	?	–	28µM	–	?	–
Cc1ccc(N=Nc2c(N)nn3c(C)cc(C)nc23)cc1	–	?	?	–	–	–
CSc1ccc(C(=O)C2CCCN(C(=O)c3ccc4c(c3)no[n+]4[O-])C2)cc1 (stereo not given)	?	·	28µM	–	?	–
Cc1cccc(NC2=C(NC(=O)c3ccccc3)C(=O)c3ccccc3C2=O)c1	–	–	?	–	–	–
CCOc1ccccc1NC(=O)CN1C(=O)C(=O)N(Cc2ccco2)C1=O	–	·	–	–	–	–
